The subject of the test is THRa homodimer (NR concentration 90 nM). Description: PBM binding z-score (relative to random genomic background probes); higher = stronger binding; sequences stand for … in GC…GCGATTGACAGCGTAGAATGAAGG
In short, it runs like this: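 Antibodies against each partner of ligand-free nuclear receptor dimers (one per run) detected binding on custom Agilent 4×180K protein-binding microarrays after 1 h incubation. The double-stranded probes had 34-nt variable regions carrying direct-repeat seeds, single-nucleotide variants, half-site ablations and random human genomic background sequences. Binding z-scores, from regression-normalized fluorescence, use the random background probes as reference.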
Consider TCATATAGGCAAACAGGTGAAAGTCCGTAAGTTA, for which the PBM binding z-score was determined as 0.185.
TCTGCTAGGTCAGTAGGTCAGCTAACGAGCTGCC had a PBM binding z-score of 0.157.
With ATCTCTAGGTAACAAGTTCAGTGAGAGAGAGGAC the figure was 0.878; with TCGAGTAGGTTTGTCGGGGCATTCAGCCAACATA, 0.392.
With ATCTCTAGGTAAAAGTTCAGTCAATCCCGAGGAT the figure was 0.584.
In turn, TCATATAGGTAAGTGCTAGGTGAAAGTCCGATCT displayed a PBM binding z-score of 0.473.
Under ATATGTAGGTTATCGGGTCTTTCAGTTTGCGCAT stands 1.3; under GCTAGCAGGCCATTTGGGTCACTGAATGACGGGC, 0.65; under CAAACTAGGCCACGAAAGGTCAAAGTCGAATGAC, 0.939.
With TCTTGAAGATCAATAGAGGTTAAGAAAGTGCGCT the figure was -0.674; with AGAAAGAGGTTATACGTAGATCAGGGAAGAAAGT, 0.336.
With ATATGTAGGTTAAGGGTAATTCAGGTTGGTTCGC, the PBM binding z-score is 1.45.
TAGCCTAGGTCATTCAGGGGCCAGTTTAGAAAGC came in with a PBM binding z-score of 0.971.
TCAGACAGGTGGAGGTAACTCAGGTACGCAGTCG yielded a PBM binding z-score of 0.639.
With GGAACGAGAGCATTCGAGTTGATAGCATGGCGAT the figure was -1.57.
Under ACTAGCAGACCAAGGGTCACTCAAGATTAGTCCG stands -0.116; under TCAGACAGGTGAAGGTACCTCAGGTACGCAGTCG, 0.205.
Under CGTCAAAGATCAACTAAGGTAACGTAAAGCACGC stands 1.79; under ATCTATAGGTAAGACTCAGTTCAGTGAAGAACGC, 0.24; under GCTGCTAGGTCAACAGATGGTCAGCTAAAGCTCG, 0.465.
TAGCCCAGGTCATTCAGGGGCCAGTATAGAAAGC returned a PBM binding z-score of 1.48.
With CGACCAAGGTCAAAGGTCAGTGAAGAGATGACGG, the PBM binding z-score was determined as 2.27.

(Values after the supplement of paper PMC6555819.)
